Out of some 22,000 compounds screened, about 460 (2.1%) were called active. Roughly 2% stayed inconclusive and do not appear here.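 Rule for the calls: active = mean inhibition across valid replicates above about 65% (limit read from the data); inconclusive = mean under the limit, yet half or more replicates past it; inactive = the rest.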 This excerpt belongs to a sample that is enriched for actives.
experiment: Shh-driven Gli reporter inhibition – luminescence, Shh-LIGHT2 cells, Gli-luciferase, primary screen (AID 2313); settings: 30 h, hits give high values;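 note: pathway switched on by Shh-conditioned medium diluted 1 in 25 in low serum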

Q: With `C[C@@H]1CCCCO[C@H](CN(C)Cc2ccc(Cl)c(Cl)c2)[C@@H](C)CN([C@H](C)CO)C(=O)c2cc(NS(=O)(=O)c3cn(C)cn3)ccc2O1` as the compound, how does the inhibition read?
A: -46.4% (inactive)

Q: Which inhibition does the source give for `CCOC(=O)c1nnn2c1nc(N1CCN(c3ccccc3)CC1)c1ccccc12` here?
A: 37.6% (inactive)

Q: For `C[C@@H]1CN([C@@H](C)CO)C(=O)c2cccc(NC(=O)Nc3ccc(F)cc3)c2O[C@H]1CN(C)Cc1ccc(-c2ccccc2)cc1`, which inhibition is on record?
A: 2.55% (inactive)

Q: For `O=C(O)c1c(Br)c(Br)c(Br)c(Br)c1-c1c2ccc(=O)cc-2oc2cc(O)ccc12`, which inhibition is on record?
A: -5.58% (inactive)

Q: For `CC(C)NC(=O)N(C)C[C@H]1Oc2c(NC(=O)c3ccncc3)cccc2C(=O)N([C@@H](C)CO)C[C@H]1C`, which inhibition is on record?
A: 10.7% (inactive)

Q: For `C[C@H](CO)N1C[C@H](C)[C@H](CN(C)CC2CCCCC2)Oc2ccc(NC(=O)C3CCCCC3)cc2C1=O`, which inhibition is on record?
A: 21.2% (inactive)

Q: For `O=c1n(Cc2ccccc2)c2ccccc2n1Cc1ccccc1`, which inhibition is on record?
A: 96.1% (active)

Q: For `CS(=O)(=O)c1sc(C(=O)NC(=S)Nc2ccc(OC(F)(F)F)cc2)c2c1C=CCC2`, which inhibition is on record?
A: 42.2% (inactive)

Q: Which inhibition does the source give for `COc1cc(/C=C2\Oc3cc(O)cc(O)c3C2=O)ccc1O` here?
A: 3.42% (inactive)

Q: Which inhibition does the source give for `C[C@@H]1O[C@@H](Oc2cc(O)c3c(=O)c(O[C@@H]4O[C@@H](C)[C@H](O)[C@@H](O)[C@H]4O)c(-c4ccc(O)cc4)oc3c2)[C@H](O)[C@H](O)[C@H]1O` here?
A: -11.3% (inactive)

Q: For `O=C(NCCN1CCCCC1)Nc1cccc2ccccc12`, which inhibition is on record?
A: 48.1% (inactive)

Q: For `CC(=O)Nc1ccc(Nc2c3c4c(cccc4[nH]c2=O)C(=O)c2ccccc2-3)cc1`, which inhibition is on record?
A: 88.2% (active)

Q: With `CCC(=O)O[C@]1(C(=O)CCl)[C@@H](C)CC2C3CCC4=CC(=O)C=C[C@]4(C)[C@@]3(F)[C@@H](O)C[C@@]21C` (stereo partly specified) as the compound, how does the inhibition read?
A: 79.4% (active)

Q: For `Cc1ccc(S(=O)(=O)N(C)C[C@H]2Oc3c(NC(=O)C4CC4)cccc3C(=O)N([C@@H](C)CO)C[C@@H]2C)cc1`, which inhibition is on record?
A: 28.4% (inactive)

Q: Which inhibition does the source give for `C[C@@H]1CN([C@@H](C)CO)C(=O)c2cccc(NC(=O)NC3CCCCC3)c2O[C@@H]1CN(C)CC1CCCCC1` here?
A: -35.3% (inactive)

Q: For `C[C@H]1CN([C@@H](C)CO)C(=O)Cc2cc(NS(=O)(=O)c3cn(C)cn3)ccc2O[C@H]1CN(C)C(=O)Nc1ccc(F)cc1`, which inhibition is on record?
A: 6.67% (inactive)

Q: For `C=C1CCC2C(C)(C)C(O)CCC2(C)C1CC/C(C)=C/C(=O)O` (stereo unspecified), which inhibition is on record?
A: 4.62% (inactive)

Q: Which inhibition does the source give for `CCCN(C)C[C@@H]1OCCCC[C@@H](C)Oc2ccc(NS(=O)(=O)c3c(C)noc3C)cc2C(=O)N([C@H](C)CO)C[C@@H]1C` here?
A: 35.2% (inactive)

Q: Which inhibition does the source give for `Cc1ccc(NC(=O)c2cccc(N(C)C)c2)cc1NC(=O)c1ccc(O)cc1` here?
A: 83.8% (active)

Q: With `CC(C)NC(=O)N(C)C[C@H]1Oc2c(NS(=O)(=O)c3ccc(Cl)cc3)cccc2C(=O)N([C@@H](C)CO)C[C@H]1C` as the compound, how does the inhibition read?
A: 3.77% (inactive)

Q: With `Oc1c(Cl)cc(Cl)c(Cl)c1Cc1c(O)c(Cl)cc(Cl)c1Cl` as the compound, how does the inhibition read?
A: 102% (active)

Q: Which inhibition does the source give for `C[C@H]1CN([C@@H](C)CO)C(=O)Cc2cc(NS(=O)(=O)c3cn(C)cn3)ccc2O[C@@H]1CN(C)C(=O)Nc1ccc2c(c1)OCO2` here?
A: 2.02% (inactive)

Q: With `Cc1cc(=O)oc2cc(OCc3cccc(F)c3)ccc12` as the compound, how does the inhibition read?
A: -75.4% (inactive)

Q: For `S=C(NCC1CC1)Nc1ccc(Cl)cc1`, which inhibition is on record?
A: -35.4% (inactive)

Q: With `Cc1noc(C)c1NC(=O)Nc1ccc2c(c1)CC(=O)N([C@H](C)CO)C[C@@H](C)[C@@H](CN(C)S(=O)(=O)c1ccc(Cl)cc1)O2` as the compound, how does the inhibition read?
A: -13.6% (inactive)

Q: With `O=C(Oc1cccc(C(F)(F)F)c1)c1cc2ccc3ccccc3c2s1` as the compound, how does the inhibition read?
A: -31.9% (inactive)

Q: For `COC(=O)C1=CO[C@@H](O[C@@H]2O[C@H](CO)[C@@H](O)[C@H](O)[C@H]2O)[C@@H]2[C@@](C)(O)[C@@H](OC(=O)/C=C/c3ccc(OC)c(OC)c3)C[C@]12O`, which inhibition is on record?
A: 3.81% (inactive)

Q: Which inhibition does the source give for `CC(C)NC(=O)N(C)C[C@@H]1Oc2ccc(NC(=O)C3CCCCC3)cc2CC(=O)N([C@H](C)CO)C[C@@H]1C` here?
A: -27.5% (inactive)

Q: For `CC(=O)Nc1nc2ccccc2s1`, which inhibition is on record?
A: -52.3% (inactive)

Q: For `C[C@H]1CN([C@@H](C)CO)C(=O)Cc2cc(NC(=O)C3CC3)ccc2O[C@H]1CN(C)S(=O)(=O)c1ccc(Cl)cc1`, which inhibition is on record?
A: 30.4% (inactive)

Q: With `CC(C)NC(=O)N(C)C[C@@H]1Oc2ccc(N(C)C)cc2C(=O)N([C@@H](C)CO)C[C@H]1C` as the compound, how does the inhibition read?
A: -15.2% (inactive)

Q: For `Cc1ccc(C(=O)c2coc3ccc(O)c(CN(C)C)c23)cc1`, which inhibition is on record?
A: 38.9% (inactive)

Q: With `C[C@H]1CN([C@@H](C)CO)C(=O)Cc2cc(NS(=O)(=O)c3ccc(F)cc3)ccc2O[C@H]1CN(C)Cc1ccc(C(F)(F)F)cc1` as the compound, how does the inhibition read?
A: 30.1% (inactive)

Q: For `C[C@@H]1CN([C@@H](C)CO)C(=O)c2cc(NC(=O)Nc3ccc(C(F)(F)F)cc3)ccc2O[C@@H]1CN(C)Cc1ccncc1`, which inhibition is on record?
A: 10.7% (inactive)

Q: With `NC(=S)c1cnn2c(C(F)(F)F)cc(C(F)(F)F)nc12` as the compound, how does the inhibition read?
A: -19.5% (inactive)

Q: For `O=C1C=C(SCC(=O)c2ccccc2)SC(c2ccc(Cl)cc2)C1` (stereo unspecified), which inhibition is on record?
A: 82.7% (active)

Q: With `C[C@@H]1CN([C@H](C)CO)C(=O)c2cccc(NC(=O)c3nc4ccccc4s3)c2O[C@H]1CN(C)S(=O)(=O)c1ccc(Cl)cc1` as the compound, how does the inhibition read?
A: 11% (inactive)

Q: With `C[C@H](CO)N1C[C@H](C)[C@H](CN(C)CC2CC2)Oc2ccc(NS(=O)(=O)c3ccccc3)cc2CC1=O` as the compound, how does the inhibition read?
A: -5.84% (inactive)

Q: For `Cc1noc(C)c1NC(=O)Nc1ccc2c(c1)C(=O)N([C@H](C)CO)C[C@@H](C)[C@@H](CN(C)C(=O)NC(C)C)O2`, which inhibition is on record?
A: -44% (inactive)

Q: With `C[C@@H]1CN([C@H](C)CO)C(=O)c2cccc(NS(=O)(=O)c3ccc(F)cc3)c2O[C@H]1CN(C)Cc1ccc(Oc2ccccc2)cc1` as the compound, how does the inhibition read?
A: 23.1% (inactive)

Q: For `COCc1nc2c([nH]1)C(c1ccccc1COc1ccc(Cl)cc1)C(C#N)=C(N)O2` (stereo unspecified), which inhibition is on record?
A: -16.6% (inactive)

Q: With `C[C@H]1CN([C@@H](C)CO)C(=O)Cc2cc(NC(=O)CCC(F)(F)F)ccc2O[C@H]1CN(C)C(=O)NC1CCCCC1` as the compound, how does the inhibition read?
A: -30.3% (inactive)

Q: With `C[C@H]1CN([C@@H](C)CO)C(=O)c2cccc(NS(=O)(=O)c3cccs3)c2O[C@H]1CN(C)C(=O)Nc1ccccc1` as the compound, how does the inhibition read?
A: 26.6% (inactive)

Q: Which inhibition does the source give for `C[C@H]1CN([C@@H](C)CO)C(=O)Cc2cc(NS(C)(=O)=O)ccc2O[C@@H]1CN(C)CC1CC1` here?
A: 70.7% (active)

Q: For `COc1ccc(NC(=O)Nc2cccc3c2O[C@@H](CN(C)S(=O)(=O)c2ccc(C)cc2)[C@H](C)CN([C@@H](C)CO)C3=O)cc1`, which inhibition is on record?
A: 26% (inactive)

Q: Which inhibition does the source give for `C[C@@H]1CN([C@@H](C)CO)C(=O)c2cccc(NC(=O)c3nc4ccccc4s3)c2O[C@@H]1CN(C)Cc1ccc(Cl)c(Cl)c1` here?
A: -17.7% (inactive)

Q: With `COc1ccc(CN(C)C[C@H]2Oc3c(NS(=O)(=O)c4ccccc4)cccc3C(=O)N([C@H](C)CO)C[C@@H]2C)cc1` as the compound, how does the inhibition read?
A: -36.7% (inactive)

Q: For `C[C@@H]1CN([C@H](C)CO)C(=O)Cc2cc(NC(=O)Cn3cnnn3)ccc2O[C@H]1CN(C)CC1CCCCC1`, which inhibition is on record?
A: -28.8% (inactive)

Q: Which inhibition does the source give for `O=S(=O)(NCCc1ccccc1)c1ccccc1` here?
A: -19.7% (inactive)

Q: Which inhibition does the source give for `O=C(OC1=CC(=O)c2cccc3cccc1c23)c1ccccc1` here?
A: -20.2% (inactive)

Q: For `COc1ccc(CCN=C2SCC(=O)N2Cc2ccccc2)cc1OC`, which inhibition is on record?
A: 13.3% (inactive)

Q: For `Cc1onc(-c2c(Cl)cccc2Cl)c1C(=O)N=S(C)(C)=O`, which inhibition is on record?
A: -19% (inactive)

Q: With `C[C@@H]1CN([C@H](C)CO)C(=O)Cc2cc(NC(=O)Nc3ccc(C(F)(F)F)cc3)ccc2O[C@H]1CN(C)Cc1ccc(-c2ccccc2)cc1` as the compound, how does the inhibition read?
A: -14% (inactive)

Q: With `Cc1ccc(S(=O)(=O)N(C)C[C@@H]2Oc3ccc(NS(=O)(=O)c4cn(C)cn4)cc3C(=O)N([C@@H](C)CO)C[C@H]2C)cc1` as the compound, how does the inhibition read?
A: -8.67% (inactive)

Q: With `Cc1ccoc1CC[N+](C)(C)C` as the compound, how does the inhibition read?
A: -11.8% (inactive)

Q: With `C[C@H]1CN([C@@H](C)CO)C(=O)c2cccc(NC(=O)C3CC3)c2O[C@@H]1CN(C)S(=O)(=O)c1ccc(F)cc1` as the compound, how does the inhibition read?
A: -1.67% (inactive)

Q: For `C[C@@H]1CN([C@H](C)CO)C(=O)c2cccc(NC(=O)Nc3ccc4c(c3)OCO4)c2O[C@H]1CN(C)C(=O)Nc1ccc(F)cc1`, which inhibition is on record?
A: -8.45% (inactive)

Q: With `C[C@H]1CN([C@@H](C)CO)C(=O)c2cc(NC(=O)Nc3ccccc3)ccc2O[C@H]1CN(C)S(C)(=O)=O` as the compound, how does the inhibition read?
A: -21% (inactive)

Q: With `Cc1ccc(S(=O)(=O)N(C)C[C@@H]2Oc3c(NC(=O)C4CC4)cccc3C(=O)N([C@H](C)CO)C[C@H]2C)cc1` as the compound, how does the inhibition read?
A: -12.6% (inactive)

Q: Which inhibition does the source give for `COc1ccc(NC(=S)SC)cc1OC` here?
A: -54.6% (inactive)

Q: For `O=C(Nc1ccccc1)Nc1cc(C2CC2)nn1-c1ccccc1`, which inhibition is on record?
A: -37.7% (inactive)

Q: Which inhibition does the source give for `C[C@@H]1CN([C@H](C)CO)C(=O)c2cc(NC(=O)c3ccncc3)ccc2O[C@H]1CN(C)Cc1ccc(Oc2ccccc2)cc1` here?
A: 73.2% (active)

Q: For `Cc1ccc(S(=O)(=O)N(C)C[C@@H]2Oc3c(NC(=O)Nc4ccccc4)cccc3C(=O)N([C@H](C)CO)C[C@H]2C)cc1`, which inhibition is on record?
A: -14.6% (inactive)

Q: Which inhibition does the source give for `CC(C)NC(=O)Nc1ccc2c(c1)C(=O)N([C@@H](C)CO)C[C@@H](C)[C@H](CN(C)Cc1ccc(C(=O)O)cc1)O2` here?
A: -19.8% (inactive)

Q: Which inhibition does the source give for `C[C@H](CO)N1C[C@H](C)[C@@H](CN(C)Cc2ccc(C(F)(F)F)cc2)Oc2c(NC(=O)NC3CCCCC3)cccc2C1=O` here?
A: 23.9% (inactive)

Q: For `CC(C)NC(=O)Nc1ccc2c(c1)CC(=O)N([C@H](C)CO)C[C@H](C)[C@H](CN(C)Cc1ccc3c(c1)OCO3)O2`, which inhibition is on record?
A: -12.2% (inactive)

Reference: PubChem BioAssay AID2313 (Broad Institute, 2010)
